# Measurements as given in article PMC4336329 (PLoS ONE, 2015).
# Screen size: about 310,000 compounds; about 2,200 (0.71%) showed an effect of 50% or more. Effects have a minus sign here. This excerpt belongs to a sample that is enriched for strong results.
# Biological target: human ether-à-go-go-related gene (hERG) potassium channel (human, UniProt Q12809)
# Assay: primary screen, population patch clamp on CHO cells stably expressing hERG; higher = less effect of the substance
# Description: Briefly, Chinese hamster ovary (CHO) cells stably expressing the hERG channel were dislodged from tissue culture flasks and dispensed into PPC plates. […] During the recording, background leak currents were estimated by a 100 ms step to -80 mV from an initial holding potential of -70 mV and subtracted from the subsequent current measurement. The campaign was conducted in two phases using slight differences in recording protocol. In the first phase, the initial voltage pulse used a 100 ms step to -30 mV from a holding potential of -70 mV, a 2 s conditioning step to +25 mV, and a 2 s test step to -30 mV. During the second phase of the screen, the potential during the conditioning step was raised to +45 mV. In both phases of the campaign, a secondary voltage pulse was applied using the same parameters as the second phase initial pulse. The initial and secondary pulses were applied in the absence of compound, and upon application of 1 μM and 10 μM test concentrations. Small molecule effects on hERG current density were quantified by […].
# Sequence of human ether-à-go-go-related gene (hERG) potassium channel (Q12809 whole entry, looked up): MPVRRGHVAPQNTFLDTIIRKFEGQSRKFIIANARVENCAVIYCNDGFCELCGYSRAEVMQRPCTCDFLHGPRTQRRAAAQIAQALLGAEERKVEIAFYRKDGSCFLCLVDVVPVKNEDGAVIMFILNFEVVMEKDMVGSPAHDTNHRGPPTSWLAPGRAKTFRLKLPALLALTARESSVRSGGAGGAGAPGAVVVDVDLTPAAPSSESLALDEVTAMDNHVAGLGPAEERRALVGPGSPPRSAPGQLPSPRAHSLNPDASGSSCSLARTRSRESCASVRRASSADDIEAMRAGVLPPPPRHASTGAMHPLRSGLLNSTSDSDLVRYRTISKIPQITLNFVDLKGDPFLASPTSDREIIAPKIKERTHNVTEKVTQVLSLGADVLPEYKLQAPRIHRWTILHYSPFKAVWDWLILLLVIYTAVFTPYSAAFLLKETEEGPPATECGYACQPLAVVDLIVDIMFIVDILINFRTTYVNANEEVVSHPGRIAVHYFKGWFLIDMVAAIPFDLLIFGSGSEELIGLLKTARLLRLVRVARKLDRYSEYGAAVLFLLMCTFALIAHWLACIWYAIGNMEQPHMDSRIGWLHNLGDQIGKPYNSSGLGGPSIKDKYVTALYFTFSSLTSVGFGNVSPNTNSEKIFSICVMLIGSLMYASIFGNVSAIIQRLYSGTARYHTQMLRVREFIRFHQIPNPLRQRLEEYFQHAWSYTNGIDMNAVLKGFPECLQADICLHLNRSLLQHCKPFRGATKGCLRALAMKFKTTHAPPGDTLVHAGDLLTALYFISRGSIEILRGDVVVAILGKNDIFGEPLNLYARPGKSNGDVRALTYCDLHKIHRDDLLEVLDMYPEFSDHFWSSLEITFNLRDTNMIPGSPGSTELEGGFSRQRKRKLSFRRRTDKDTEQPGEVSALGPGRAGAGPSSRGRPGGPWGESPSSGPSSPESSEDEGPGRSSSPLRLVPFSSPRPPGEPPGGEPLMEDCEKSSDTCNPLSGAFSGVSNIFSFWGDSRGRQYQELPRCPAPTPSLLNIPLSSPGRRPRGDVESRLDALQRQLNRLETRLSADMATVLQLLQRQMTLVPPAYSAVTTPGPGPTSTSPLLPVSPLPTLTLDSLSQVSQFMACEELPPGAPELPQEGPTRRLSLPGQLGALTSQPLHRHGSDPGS
row,Compound,"hERG current change (%, negative = inhibition) at 1uM"
1,Cc1c(N(C)C)nc2ccccc2c1N.O=C(O)C(=O)O,-8.8%
2,Cl.OC(COCc1ccc(Cl)cc1)CN1CCN(c2ccccn2)CC1 (stereo not shown),-24.9%
3,O=C(NCCCN1CCCC1)c1ccc(CSCc2cccc(Cl)c2)o1,-30.4%
4,O=C(c1cncc(Br)c1)N1CCN(c2ccc([N+](=O)[O-])cc2)CC1,-62.2%
5,c1ccc(-c2noc(-c3cccs3)n2)nc1,7.74%
6,CC(C)Cn1cc(C(=O)N2CCC3(CC2)OCCO3)c2c3ccccc3n(C)c2c1=O,-1.15%
7,CCn1cc(-c2nnnn2-c2ccc(Cl)cc2)c(=O)c2ccccc21,-16.3%
8,COc1ccc(N2CCN(C(=O)CN3C(=O)C4CC=CCC4C3=O)CC2)cc1 (stereo not shown),15.7%
9,S=c1[nH]nc(-c2ccc(Cl)cc2)n1-c1ccc(Cl)cc1,9.56%
10,CCN(CC)S(=O)(=O)c1ccc(C)c(NC(=O)CNCc2ccccc2OC)c1.O=C(O)C(=O)O,20.9%
11,O=C(Nc1ccnn1C1CCN(Cc2ccc(Cl)cc2)CC1)C1CCCC1,-37.2%
12,CC1CC(C)CN(C(=S)SCc2nc(N)nc(Nc3ccccc3)n2)C1 (stereo not shown),7.72%
13,O=C(CSc1nc2ccccc2c(=O)n1Cc1ccco1)N1CCN(c2ccccc2)CC1,-83.6%
14,COc1ccc(-n2c(Cc3cccn3C)nnc2SCC(=O)Nc2cc(Cl)ccc2OC)cc1,-50.9%
15,COc1cccc(NC(=S)NNC(=O)Cn2nc(C(F)(F)F)cc2C)c1,9.84%
16,CCOC(=O)C1CCN(CC(O)COCc2ccc3c(c2)OCO3)CC1.Cl (stereo not shown),1.96%
17,CCOC(=O)c1oc2ccc(S(=O)(=O)Nc3ccc4c(c3)n(C)c(=O)n4C)cc2c1C,2.26%
18,NS(=O)(=O)c1cccc2c1c([N+](=O)[O-])cc1nc([O-])c([O-])nc12.[Na+],20.2%
19,COc1ccc(/C=N/NC(=O)c2ccccc2F)cc1CN1CCN(c2ccc(F)cc2)CC1,-64.4%
20,COc1ccc(C2C(C(=O)Nc3cccnc3)=C(C)Nc3nc(-c4cccs4)nn32)cc1 (stereo not shown),-2.21%

row,Compound,"hERG current change (%, negative = inhibition) at 1uM"
1,CC(C)(C)OC(=O)N/N=C\c1ccc(OC(=O)c2ccco2)cc1,10.8%
2,CC(=O)N1CCN(CC(=O)Nc2cc([N+](=O)[O-])ccc2Cl)CC1,1.54%
3,CN(C)CCCNC(=O)/C(=C\C=C\c1ccccc1)NC(=O)c1ccc([N+](=O)[O-])cc1,-42%
4,CCOC(=O)c1cc2c(=O)n3ccccc3nc2n(Cc2ccccc2)c1=N,-68.9%
5,CCn1c(/C=C/Nc2ccccc2)[n+](CC)c2ccc(Cl)cc21.[I-],-82.8%
6,Cc1ccc2c(c1)c1c(c(=O)n(-c3ccccc3C)c(=O)n1CC(=O)NCC1CCCO1)n2C (stereo not shown),0.188%
7,Cc1ccc(S(=O)(=O)N(C(=O)c2ccncc2)c2ccc3oc4c(c3c2)CCCC4)cc1[N+](=O)[O-],19.2%
8,Cc1nc2ccccn2c1CN(C)C(=O)C1CCC(=O)N(CCc2cccc(F)c2)C1 (stereo not shown),-10.4%
9,O=C(CN1CCN(C(=O)c2ccco2)CC1)Nc1ccc(Br)cc1,10.5%
10,Cc1ccc(S(=O)(=O)N2CCN(S(=O)(=O)c3ccc(C)cc3)C2c2ccccc2)cc1,3.23%
11,CCOC(=O)C1(Cc2cccc(F)c2)CCN(CCCn2cccn2)CC1,-51.2%
12,Cl.O.O=c1c2ccccc2nc2n1CC/C2=C/N1CCN(c2cccc(C(F)(F)F)c2)CC1,5.54%
13,COC(=O)/C=C\C(=O)Nc1cccc([N+](=O)[O-])c1,8.24%
14,CCOC(=O)c1ccc(NC(=S)N(CCCN2CCCCCC2)Cc2ccco2)cc1,-31.7%
15,O=C(C[n+]1ccc(C(=O)NCc2ccccc2)cc1)c1ccc(OC(F)F)cc1.[Br-],-81.2%
16,COc1ccc(N2C(=O)C(Cl)=C(N3CCCC(C)C3)C2=O)cc1 (stereo not shown),9.04%
17,O=C(CCCN1CCC(C(=O)c2ccc(F)cc2)CC1)c1ccc(F)cc1,-86.2%
18,CC1CCCC(N2CCN(C(=O)c3cccc(F)c3)CC2)C1.O=C(O)C(=O)O (stereo not shown),8.59%
19,Cc1cccn2c(=O)nc(SCC(=O)N3CCC(Cc4ccccc4)CC3)nc12,-69.2%
20,Cl.Fc1ccc(C(OCCN2CCCC2)c2ccc(Br)cc2)cc1 (stereo not shown),-66%

row,Compound,"hERG current change (%, negative = inhibition) at 1uM"
1,COc1ccccc1N1CCN(CCCCNC(=O)c2ccc3ccccc3c2)CC1.Cl,-75.8%
2,O=C(CCn1c(=O)sc2ccccc21)Nc1ccon1,4.85%
3,O=C(C1=NN[C@@H]2C(=O)N(c3cccc(F)c3)C(=O)[C@H]12)c1ccc2ccccc2n1,6.85%
4,COc1ccc(C2CC(=O)C=C(NCc3ccc4c(c3)OCO4)C2)cc1 (stereo not shown),-32.6%
5,CCOC(=O)C1(Cc2cccc(F)c2)CCN(CC2CC2)CC1,-2.54%
6,O=C(CN1C(=O)/C(=C\c2ccccc2Cl)Oc2ccccc21)NCc1cccnc1,5.85%
7,CC(C)(C)NC(=O)CSc1nccn1Cc1ccccc1,5.85%
8,COc1ccc(CN2C=C3C(=O)C(C)(OC(=O)C4CCCC4)C(=O)C=C3C=C2c2ccsc2)cc1 (stereo not shown),-2.57%
9,O=C(CN1CCN(CC(=O)Nc2ccc(OCc3ccccc3)cc2)CC1)Nc1ccc(F)cc1,-81.5%
10,CCc1cc2c(SCC(=O)N(C)C3CCS(=O)(=O)C3)ncnc2s1 (stereo not shown),-7.21%
11,CCN1CCCC(OC(=O)Nc2ccccc2)C1 (stereo not shown),6.59%
12,COc1ccc(CCNC(=O)Cn2c([N+](=O)[O-])cnc2C)cc1OC,8.24%
13,CN(C)S(=O)(=O)N1CCN(c2ccccc2)CC1,-0.132%
14,COc1ccc(Nc2nnc(Cc3ccncc3)c3ccccc23)c(OC)c1,-66.6%
15,Cc1ccc(C(=O)Nc2cccc(-c3ccc(N4CCOCC4)nn3)c2)cc1,4.57%
16,O=C(NCCCN1CCCC1=O)C1CCN(S(=O)(=O)c2cccc(C(F)(F)F)c2)CC1,23.6%
17,Cc1nc(NCCN2CCOCC2)c2oc3ccccc3c2n1.Cl,-8.71%
18,COc1cccc(-c2c(-c3cc(OC)cc(OC)c3)n(C)c3ccc(-c4ccc5[nH]ccc5c4)cc23)c1,11.8%
